FBPA Giardia inh = qHTS Assay for Inhibitors of Fructose-1,6-bisphosphate Aldolase from Giardia Lamblia; A8B2U2; purified Giardia FBPA; Potency, µM (series often up to 59.6 µM), usual class: inhibitors; 290,000 compounds, 0.71% hits; AID 2451, 2010; note: nearly all actives have a fitted effect of over 55% in size
Target sequence (A8B2U2 whole entry, looked up): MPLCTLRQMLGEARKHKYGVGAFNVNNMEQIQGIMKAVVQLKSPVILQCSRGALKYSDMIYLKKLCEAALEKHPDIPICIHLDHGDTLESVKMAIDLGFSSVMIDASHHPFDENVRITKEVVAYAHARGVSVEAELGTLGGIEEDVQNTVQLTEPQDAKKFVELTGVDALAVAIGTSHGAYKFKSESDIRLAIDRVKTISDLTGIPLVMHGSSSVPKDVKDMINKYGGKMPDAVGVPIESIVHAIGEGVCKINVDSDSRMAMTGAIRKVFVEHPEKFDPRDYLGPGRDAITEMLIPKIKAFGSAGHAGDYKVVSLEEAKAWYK
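Giardia FBPA (40 nM reagent) was preincubated 10 min at RT with compound (up to 57.5 uM final), then substrate plus GAPDH/TPI/NAD/arsenate coupling system with diaphorase/resazurin was added; resorufin fluorescence (525/598 nm) was read after 20 min.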
TbPYK inhibitor = qHTS of Trypanosoma Brucei Inhibitors; TbPYK enzyme, Kinase-Glo Plus ATP luminescence, 45 min; Potency, µM (doses to about 76.8 µM), usual class: inhibitors; 410,000 compounds, 0.12% hits; note: nearly all actives have a fitted effect of over 50% in size
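Luminescent Kinase-Glo Plus end-point after 45 min room-temperature reaction of T. brucei pyruvate kinase started with 130 uM ADP (final). Buffer TEA 50 mM pH 7.2 with KCl, MgCl2, BSA, Tween-20; titration-based qHTS with fitted concentration-effect curves.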
Sm TGR block = qHTS Assay for the Inhibitors of Schistosoma Mansoni Peroxiredoxins. Schistosoma mansoni thioredoxin glutathione reductase (TGR), Q962Y6. purified TGR, DTNB reduction, TNB absorbance 405 nm. Potency, µM (top dose mostly 114 µM), actives largely listed as inhibitors. 360,000 compounds, 3% hits; note: nearly all actives have a fitted effect of over 60% in size
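First, TGR (20 nM dispensed) and NADPH were mixed with compound. Second, a 15 min room-temperature incubation followed. Third, further NADPH and then DTNB were added to start the reaction. Finally, TNB absorbance was monitored kinetically.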
FMDV antiviral = High Throughput Screening for Foot and Mouth Disease Virus Antivirals; 410,000 compounds, 1.2% hits; Potency, µM (doses to about 57.9 µM), hits mostly inhibitors; FMDV antiviral cell-based qHTS; calls by dose curve; tested in HEK293T cells; note: read-out not given here; nearly all actives have a fitted effect of over 45% in size
RE007 growth inh = qHTS Assay for Inhibitors of the HIV-1 protein Vpr; Potency, µM (top dose mostly 92.2 µM), actives largely listed as inhibitors; AID 651644, 2012; S. pombe RE007 Vpr strain, BacTiter-Glo ATP luminescence, 24 h; 360,000 compounds, 0.21% hits; active = well fitted falling curve with a large enough effect; inconclusive = small, poorly fitted or top-dose-only effect; inactive = no such curve, though single readings can be large or run the other way; note: nearly all actives have a fitted effect of over 50% in size
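Fission yeast strain RE007, carrying one chromosomally integrated HIV-1 vpr copy, was seeded at OD 0.01 in PMG+AL medium with 23 nL pinned compound. After 24 h at 30 °C and 99% humidity, viability was read by BacTiter-Glo luminescence.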
HCMV antiviral = qHTS Assay for inhibitors of the human cytomegalovirus (HCMV); 410,000 compounds, 4.5% hits; activity change, negative = inhibition, % at 57.5 µM; HFF cells, HCMV-luciferase reporter, 72 h; active compounds read low; in the data active = activity change below about -60%; inconclusive = no clear call, values can overlap the other calls; inactive = above about -39%
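HFF cells seeded 16 h at 37C, treated with compounds, infected with luciferase-reporter HCMV at MOI 1 PFU/cell; luciferase read at 72 h post infection, normalized to buffer-only and Salinomycin controls.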
Each line names hits and unclear results; the compound was inactive in the other large screens. Most compounds without a hit are left out; they make up all but 7.7% or so of the library. Unless noted, calls come from the whole dose curve; as a rule, active = well fitted curve in the direction sought with a large enough effect; inconclusive = small, poorly fitted or top-dose-only effect, or another doubt; inactive = no such curve, though single readings can be large; an effect the other way counts as inactive or inconclusive.

Cc1ccc(CNc2ccc3c(c2)OCO3)c(C)c1	FBPA Giardia inh inconclusive, Sm TGR block 40µM (no result: TbPYK inhibitor, FMDV antiviral, RE007 growth inh, HCMV antiviral)
COC(=O)c1ccccc1NC(=O)CSc1nc2cccnc2n1C	none
CCCOCc1ccc(O)c2ncccc12	FBPA Giardia inh inconclusive, Sm TGR block 28µM, RE007 growth inh 40µM, HCMV antiviral -104
CCOC(=O)c1ccc(N2C(=O)c3n[nH]c(-c4cccs4)c3C2c2cccc(O)c2)cc1 (stereo unspecified)	FMDV antiviral 35µM (no result: FBPA Giardia inh, RE007 growth inh)
CN(C)c1ccc(CNc2nc(-c3ccco3)nn2S(C)(=O)=O)cc1	none (no result: FBPA Giardia inh, RE007 growth inh)
Cc1c(C(=O)N(C)C)sc2c1c(=O)n(-c1ccc(Cl)c(Cl)c1)c(=O)n2CC(=O)Nc1ccc(Br)cc1F	none (no result: FBPA Giardia inh, TbPYK inhibitor, FMDV antiviral, RE007 growth inh, HCMV antiviral)
CCOc1ccc(CNC(=O)c2ccc(-c3nc(CS(=O)(=O)c4ccccc4)c(C)o3)cc2)cc1	none (no result: FBPA Giardia inh, RE007 growth inh)
CCOC(=O)c1ccc(N2C(=O)c3n[nH]c(-c4cccs4)c3C2c2ccc(OCC)cc2)cc1 (stereo unspecified)	HCMV antiviral -105 (no result: FBPA Giardia inh, RE007 growth inh)
CCOc1ccc(OCC)c(S(=O)(=O)NCc2ccccc2)c1	none
COc1cc(/C=C/c2nc(C#N)c(NCCc3ccccc3)o2)cc(OC)c1OC	none (no result: FBPA Giardia inh, RE007 growth inh)
CCc1ccc(-n2nc(C)c3c(C)cc(=O)n(CC(=O)Nc4ccccc4C(=O)OC)c32)cc1	none (no result: FBPA Giardia inh, RE007 growth inh)
COc1ccc(C(NC(=O)c2ccc(-c3ccccc3)cc2)c2ccccc2)cc1 (stereo unspecified)	HCMV antiviral -66 (no result: FBPA Giardia inh)
COc1ccc(NC(=O)NNS(=O)(=O)c2ccc(Br)cc2)cc1	none
CC(C)C[C@H]1C(=O)N2CCC[C@H]2[C@]2(O)O[C@](NC(=O)[C@@H]3C=C4c5cccc6[nH]cc(c56)C[C@H]4N(C)C3)(C(C)C)C(=O)N12	Sm TGR block 5.6µM (no result: FBPA Giardia inh, HCMV antiviral)
CC(C)NC(=O)N(C)C[C@H]1OCc2cn(nn2)CCCC(=O)N([C@H](C)CO)C[C@@H]1C	none (no result: FBPA Giardia inh, TbPYK inhibitor, Sm TGR block, FMDV antiviral, RE007 growth inh)
Cc1cccc(-n2cnc(C(=O)N3CCN(C)CC3)c2)n1	none (no result: Sm TGR block)
CCOC(=O)c1ccc(N2C(=O)c3n[nH]c(-c4ccco4)c3C2c2ccc(C(=O)OC)cc2)cc1 (stereo unspecified)	FMDV antiviral inconclusive, HCMV antiviral -80 (no result: FBPA Giardia inh, RE007 growth inh)
CCOC(=O)c1c(NC(=O)c2ccc(S(=O)(=O)N(C)C3CCCCC3)cc2)sc2c1CCN(C(C)C)C2	none (no result: FBPA Giardia inh, RE007 growth inh)
O=C(CC1CS(=O)(=O)CC1CC(=O)Nc1ccc2c(c1)OCCO2)Nc1ccc2c(c1)OCCO2 (stereo unspecified)	FMDV antiviral inconclusive, HCMV antiviral -81
O=C([O-])c1ccccc1-[n+]1c(-c2ccccc2)cc(-c2ccccc2)cc1-c1ccccc1	FMDV antiviral inconclusive, HCMV antiviral inconclusive (no result: FBPA Giardia inh)
COC(=O)c1cccc(NC(=O)CSc2nncn2-c2ccccn2)c1	none
Cc1ccc(C(=O)OCC(=O)Nc2nc(-c3ccccc3)cs2)cc1NC(=O)c1ccco1	FMDV antiviral 25µM (no result: Sm TGR block)
O=C(O)COc1cccc(/C=C2/SC(=S)N(Cc3ccccc3)C2=O)c1	none
CCOC(=O)c1c(C)oc(NC(=O)CCl)c1C(=O)OCC	Sm TGR block 14µM
CCOC(=O)c1ccc(N2C(=O)c3n[nH]c(-c4ccco4)c3C2c2ccc(O)c(OCC)c2)cc1 (stereo unspecified)	FMDV antiviral inconclusive, HCMV antiviral -105 (no result: FBPA Giardia inh, RE007 growth inh)
Cc1[nH]c(=O)c(C(=O)/C=C/c2ccccc2F)c2c1CCCC2	Sm TGR block 100µM, FMDV antiviral 14µM, HCMV antiviral -102
O=C(CSc1nc2c(c(=O)[nH]1)CCC2)Nc1cccc(O)c1	none (no result: FBPA Giardia inh, RE007 growth inh)
O=C(c1cc(-c2ccc(Br)cc2)n[nH]1)N1CCN(S(=O)(=O)c2ccc(Br)s2)CC1	FMDV antiviral inconclusive, HCMV antiviral active (no result: FBPA Giardia inh, RE007 growth inh)
O=C(O)C1(c2ccccc2)CCN(S(=O)(=O)c2ccc(Cl)cc2)CC1	none

Screening data as filed in PubChem.
